Screens as filed in PubChem.
pS6 MEF inh: reduces mTORC1 signaling in Tsc2 and p53 null MEF cells. Tsc2-/- p53-/- MEF, phospho-rpS6 immunofluorescence/PI, 24 h. AID 493208. 0.78% of 44,000 active. Potency, µM (top dose mostly 38.3 µM), hits mostly inhibitors; also: nearly all actives have a fitted effect of over 50% in size
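Tsc2-/-, p53-/- mouse embryonic fibroblasts (empty-vector line) exposed to compound 24 hrs at 37 C, fixed, immunostained for phospho-rpS6 and counterstained with propidium iodide. Acumen laser scanning gives % positive cells from Alexa 488/PI ratio, thresholded using 7.5 nM rapamycin; PI count gives viability.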
p53null 39C tox: kills p53 null cells at the nonpermissive temperature; H1299 p53-null (neo) cells, 39C, ATPlite viability, 24 h; 0.97% of 55,000 active; Potency, µM (series often up to 46.1 µM), usual class: cytotoxic; also: nearly all actives have a fitted effect of over 50% in size
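H1299 lung cancer cells, p53-null (H1299-neo) or expressing p53 A138V (H1299-p53A138V), were plated overnight at 37C, then exposed to compounds at up to 46 uM for 24 hr at 39C. Viability was read by ATP-based luminescence.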
p53null 32C kill: kills p53 null cells at the permissive temperature; H1299-neo p53 null cells, ATP luminescence, 24 h, 32C; Potency, µM (series often up to 46.1 µM), most hits filed as cytotoxic; 0.62% of 55,000 active; AID 903; also: nearly all actives have a fitted effect of over 55% in size
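Cells lacking p53 (H1299-neo) are plated at 600 per well and allowed to settle overnight at 37C. Test compounds (up to 46 uM) are added and held 24 hours at 32C, then ATP is quantified by luminescence.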
S16 viability: cytotoxicity in S16 Pmp22-F2sN Schwann cells. 0.48% of 43,000 active. Potency, µM (highest dose often 57.5 µM), most hits filed as cytotoxic. S16 Pmp22-F2sN Schwann cells viability, CellTiter-Glo, 24 h. AID 1508642; also: nearly all actives have a fitted effect of over 65% in size
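CellTiter-Glo counter-screen, qHTS, 1536-well. Cells: S16(c9) Pmp22-F2sN, 500-1,000/well in DMEM + 10% FBS. Cpd 23 nL pin transfer, 24 h, 37C/5% CO2. Read: luminescence, CCD imager.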
PMP22 txn: modulates PMP22 transcription in S16 Schwann cells | S16 Pmp22-F2sN Schwann cells, FLuc/NLuc coincidence luminescence, 24 h | 2% of 43,000 active | Potency, µM (doses to about 57.5 µM), actives largely listed as inhibitors; active = clear falling dose curves in both reporters; inconclusive = both reporters move, but less clearly or upward; inactive = either reporter flat; the % is the NLuc reporter signal
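Schwann cells carrying the coincidence reporter were exposed to library compounds for 24 h at 37C, then lysed and read for FLuc and, after quenching, NLuc luminescence on a CCD imager.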
NLuc sat counter: counter-screen for PMP22 expression modulators: NanoLuc inhibition, saturating substrate; Secreted NLuc enzyme (filtered S16 cell medium), Nano-Glo luminescence; shares compounds with PMP22 txn; Potency, µM (top dose mostly 57.5 µM), usual class: inhibitors; 4% of 690 active; AID 1508638
NLuc Km counter: counter-screen for PMP22 expression modulators: NanoLuc inhibition at Km | shares compounds with PMP22 txn | secreted NLuc enzyme, coelenterazine luminescence, Km conditions | Potency, µM (highest dose often 57.5 µM), usual class: inhibitors | 5% of 690 active | AID 1508639
FLuc ctr PMP22: inhibits firefly luciferase, PMP22 counter-screen; shares compounds with PMP22 txn; purified P. pyralis FLuc, luminescence, 10 min; Potency, µM (top dose mostly 57.5 µM), hits mostly inhibitors; 690 tested, under 10 active; AID 1508640
Target sequence (P08659 whole entry, looked up): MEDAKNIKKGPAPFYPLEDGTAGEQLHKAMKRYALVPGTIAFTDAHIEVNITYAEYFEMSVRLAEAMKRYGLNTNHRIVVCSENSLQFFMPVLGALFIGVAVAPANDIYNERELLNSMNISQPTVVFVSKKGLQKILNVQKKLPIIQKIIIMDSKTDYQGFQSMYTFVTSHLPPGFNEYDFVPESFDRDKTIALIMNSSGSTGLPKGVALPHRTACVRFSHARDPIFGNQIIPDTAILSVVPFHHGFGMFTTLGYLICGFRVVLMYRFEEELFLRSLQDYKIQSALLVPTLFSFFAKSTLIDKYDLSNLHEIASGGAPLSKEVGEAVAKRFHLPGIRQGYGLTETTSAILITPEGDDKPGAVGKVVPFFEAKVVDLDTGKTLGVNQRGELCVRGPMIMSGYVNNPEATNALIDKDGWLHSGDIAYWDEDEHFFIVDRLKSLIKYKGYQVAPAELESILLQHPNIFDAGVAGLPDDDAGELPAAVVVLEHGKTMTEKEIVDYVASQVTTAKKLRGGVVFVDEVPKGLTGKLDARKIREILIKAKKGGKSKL
S16 viab conf: confirmation of cytotoxicity in S16 Pmp22-F2sN Schwann cells (luciferase reporters placed in the Pmp22 gene); shares compounds with PMP22 txn; S16 Schwann cells viability, CellTiter-Glo ATP luminescence, 24 h; Potency, µM (highest dose often 57.5 µM), most hits filed as cytotoxic; 7% of 690 active; AID 1508641
PMP22 txn conf: PMP22 transcription modulation, confirmatory; shares compounds with PMP22 txn; S16 Schwann cells Pmp22-F2sN, dual luciferase, 24 h; Potency, µM (doses to about 57.5 µM), actives largely listed as inhibitors; 22% of 690 active; active = clear falling dose curves in both reporters; inconclusive = both reporters move, but less clearly or upward; inactive = either reporter flat; the % is the FLuc reporter signal
PMP22 HiBiT cnf: rat PMP22 protein level modulation, confirmatory; S16 Schwann cells Pmp22-HiBiT, luminescence, 48 h; 95 tested, under 10 active; Potency, µM (top dose mostly 27.9 µM), actives largely listed as inhibitors; shares compounds with PMP22 txn
Hits are given with their value; . = inactive; ? = inconclusive; / = no result given. Rows were chosen to be rich in hits. Some 3.2% of all compounds tested hit in one or more screens of this group. Unless noted, calls follow the shape of the dose curve; as a rule, active = well fitted curve in the direction sought with a large enough effect; inconclusive = small, poorly fitted or top-dose-only effect, or another doubt; inactive = no such curve, though single readings can be large; an effect the other way counts as inactive or inconclusive.

SMILES	pS6 MEF inh	p53null 39C tox	p53null 32C kill	S16 viability	PMP22 txn	NLuc sat counter	NLuc Km counter	FLuc ctr PMP22	S16 viab conf	PMP22 txn conf	others
O=C(NCc1ccccc1Cl)c1ccc(Nc2nc3ccccc3n3nnnc23)cc1	.	.	.	.	18µM	.	.	.	.	?
Cc1cc2c(cc1NS(=O)(=O)c1ccc(F)cc1)n(C)c(=O)c(=O)n2C	.	.	?	.	.	/	/	/	/	/
CCOC(=O)c1ccc(NC(=O)CC2C(=O)OCCN2CC)cc1 (configuration not stated)	?	/	/	.	?	/	/	/	/	/
Cc1ccc(-n2c3c(cc(C(=O)Nc4ccccc4C(N)=O)c2=O)C(=O)CC(C)(C)C3)cc1	.	.	.	.	3.4µM	?	.	.	.	.
Cc1cc(C)c(NC(=O)Cn2c(=O)n(Cc3ccc(C(=O)NCc4ccc5c(c4)OCO5)cc3)c(=O)c3ccccc32)c(C)c1	5.2µM	?	.	?	11µM	.	.	.	27µM	8.9µM
COc1ccc(CCC(=O)NCCc2csc(-c3ccc(C(F)(F)F)cc3)n2)cc1	.	.	.	.	.	/	/	/	/	/
CC(CNC(=O)CCn1c(=O)c2cccn2c2ccc(F)cc21)c1ccccc1 (configuration not stated)	.	.	.	.	?	/	/	/	/	/
O=C(CCCN1C(=O)C(c2ccccc2)Oc2cccnc21)Nc1ccccc1C(F)(F)F (configuration not stated)	.	.	.	.	?	/	/	/	/	/
COc1ccc(NC(=O)c2oc3ccccc3c2NC(=O)Cc2ccc(F)cc2)c(OC)c1	?	.	.	.	13µM	.	.	.	?	?	PMP22 HiBiT cnf=.
CCc1ccc(C(=O)c2cn(CC(=O)Nc3ccc4c(c3)OCO4)c3ccc(Cl)cc3c2=O)cc1	?	?	.	.	?	/	/	/	/	/
CCn1c(=O)cc(OCC(=O)N2CCN(c3ccccc3OC)CC2)c2ccccc21	.	.	.	.	17µM	.	.	.	.	.
O=C(Cn1cc(C(=O)c2ccco2)c2ccccc21)Nc1ccccc1Cl	?	.	.	.	?	/	/	/	/	/
CCOc1ccccc1NC(=O)c1c(NC(=O)COc2ccccc2)sc2c1CCCCC2	.	.	.	.	13µM	.	.	.	.	.
CCC(=O)N1CCc2cc(S(=O)(=O)CCC(=O)Nc3ccc(Cl)c(C(F)(F)F)c3)ccc21	.	.	.	.	11µM	.	.	.	.	18µM	PMP22 HiBiT cnf=?
COc1c(Cl)cc(C(=O)Nc2cccc(-c3nc4ccccc4[nH]3)c2)cc1Cl	.	?	?	.	?	/	/	/	/	/
CC(=O)N1CCc2c(sc(NC(=O)CSc3ccccc3)c2-c2nc3ccccc3s2)C1	.	.	.	?	4µM	?	?	.	?	13µM	PMP22 HiBiT cnf=?
O=C(Nc1cccc2cccnc12)c1cccc2ccccc12	.	.	.	.	?	/	/	/	/	/
CCN(CC)C(=O)c1sc2c(c1C)c(=O)n(-c1ccccc1)c(=O)n2Cc1cc(=O)n2ccccc2n1	.	.	.	.	12µM	.	.	.	.	.
